Inconclusive results are not listed. A call without a number means that no potency is given here. Calls of active or inactive are those of the source. The call rests on the fitted dose curve. Bridge positions count the residues as written; N and C are the ends. Square brackets hold non-standard residues; d marks the D form. Peptide text beside a SMILES is read from it. hArg = N=C(N)NCCCC[C@H](N)C(=O)O; Mpa = O=C(O)CCS

The test is described as follows: p53 small molecule agonists, cell-based qHTS assay with human liver microsomes (AID 1963577).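 Further: p53 response element beta-lactamase reporter cells with liver microsomes plus NADPH.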 A digest of the protocol: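 Metabolically competent format: test substances, human liver microsomes and NADPH (both 0.5 mg/mL final) incubated with p53RE-bla cells 16 h at 37 C. Beta-lactamase reporter signal then quantified by fluorescence.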
(Quantitative high-throughput screening tests each substance at several concentrations.)

Take `NC(=O)[C@@H]1CSSCCC(=O)N[C@@H](CCCCN=C(N)N)C(=O)NCC(=O)N[C@@H](CC(=O)O)C(=O)N[C@@H](Cc2c[nH]c3ccccc23)C(=O)N2CCC[C@H]2C(=O)N1` ([Mpa][hArg]GDWPC-NH2; disulfide 1-7): the Potency result is “inactive”.
As for `COC(=O)c1ccc(C(=O)O)cc1`, the Potency result was “inactive”.
As for `C[C@]12CC[C@H]3C(=CCc4cc(O)ccc43)[C@@H]1CCC2=O`, the Potency entry was “inactive”.
Regarding `CCCc1ccccc1O`, the Potency result was “inactive”.
With `CC(C)C[C@H](NC(=O)[C@H](Cc1ccccc1)NC(=O)c1cnccn1)B(O)O`, the Potency entry was “inactive”.
As to `O=C(O)CCCl`, the Potency entry is “inactive”.
Consider `CC[C@]1(O)C[C@H]2CN(CCc3c([nH]c4ccccc34)[C@@](C(=O)OC)(c3cc4c(cc3OC)N(C=O)[C@H]3[C@@](O)(C(=O)OC)[C@H](OC(C)=O)[C@]5(CC)C=CCN6CC[C@]43[C@@H]65)C2)C1`, for which the Potency entry was “inactive”.
`COc1ccc(NC(=O)CC(C)=O)cc1`: the Potency result was “inactive”.
Turning to `COc1nccnc1CC(C)C`, the Potency entry is “inactive”.
On to `CC1=CCCC(C)(C)C12CCC(C)O2` (stereo not given), for which the Potency entry was “inactive”.
For `CCO[Si](CC(C)C)(OCC)OCC`, the Potency result is “inactive”.
As for `CCCCCCNC(=O)n1cc(F)c(=O)[nH]c1=O`, the Potency entry was “inactive”.
Consider `CC(CN=Cc1ccccc1O)N=Cc1ccccc1O` (stereo not given), for which the Potency entry is “inactive”.
For `CC1=Nc2ccccc2C1(C)C`, the Potency entry is “inactive”.
For `c1ccc(C[n+]2cccc3ccccc32)cc1`, the Potency entry was “inactive”.
Next, `C=CC(=O)OCC(C)OCC(C)OCC(C)OC(=O)C=C` (stereo not given): “inactive”.
For `c1csc(SSc2cccs2)c1`, the Potency result is “inactive”.
For the compound `C[Si](C)(C)C`, the Potency entry is “inactive”.
With `Cc1cc(C)c(C)c(C)c1`, the Potency entry is “inactive”.
As for `CCCCN(CCN(CCCC)C(=O)N1CCOCC1)C(=O)N1CCOCC1`, the Potency result was “inactive”.
For `Nc1ccc(N)c2ccccc12` the value was “inactive”.
`Cc1ccc(O)c(C(=O)c2ccccc2)c1`: the Potency entry is “inactive”.
On to `CCCCC(CC)COP(=O)(O)O` (stereo not given), for which the Potency entry is “inactive”.
Regarding `O=C1c2ccccc2-c2ccccc21`, the Potency entry is “inactive”.
On to `CC[N+](C)(CC)CC`, for which the Potency entry was “inactive”.
In the case of `O=S(=O)(O)c1cc(I)c(O)c2ncccc12`, the Potency result was “inactive”.
Next, `O=C(/C=C/c1ccc(O)c(O)c1)O[C@@H]1C[C@@](OC(=O)/C=C/c2ccc(O)c(O)c2)(C(=O)O)C[C@@H](O)[C@@H]1O`: “inactive”; `CCc1c(C)[nH]c2c1C(=O)C(CN1CCOCC1)CC2` (stereo not given): “inactive”; `O=C(Cl)c1cc(Cl)cc(Cl)c1`: “inactive”.
`CC(C)c1cccc(C(C)C)c1N1C(=O)c2ccc(O)cc2C1=O`: the Potency result is “inactive”.

These data come from PubChem BioAssay (Tox21).
